Activity calls are given as the source filed them.
Tests used:
[1] = system: Plasmodium falciparum Sir2 (PF13_0152, Sir2A); assay: pfSir2 binders on small-molecule microarrays, primary screen, biochemical, small-molecule microarray, 635 nm fluorescence (AID 1098); details: small-molecule microarray binding, fluorescence 635 nm; higher = more signal;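 note: score merges spot fluorescence intensity with its signal-to-noise ratio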
[2] = small-molecule microarray binders of probe aDKK1, primary screen, biochemical, biotinylated probe, 635/667 nm fluorescence (AID 1099); details: higher = more signal;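 note: score merges 667nm spot fluorescence with signal to noise across triplicate slides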
[3] = small-molecule microarray binders of probe aCHRDL2, primary screen, biochemical, biotinylated probe, 635/667 nm fluorescence (AID 1100); details: higher = more signal
[4] = splicing luciferase reporter signal modulators, primary screen, spliceosome inhibition project, cell-based, HEK293, splice +/- reporter (AID 1101); details: luminescence, 24 h, higher = more signal, called active from +8 up or from −8 down;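 note: HEK293 cells carrying a splicing-competent luciferase reporter gene; test concentration not given here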
[5] = molecular target: Fibroblast growth factor 10 (Homo sapiens) (UniProt O15520); assay: FGF10 binders on small-molecule microarrays, primary screen, biochemical, small-molecule microarray, 635 nm fluorescence (AID 1102); details: FGF10 binding, fluorescence 635 nm, higher = more signal
Chain of Fibroblast growth factor 10 (Homo sapiens) (O15520 whole entry, looked up): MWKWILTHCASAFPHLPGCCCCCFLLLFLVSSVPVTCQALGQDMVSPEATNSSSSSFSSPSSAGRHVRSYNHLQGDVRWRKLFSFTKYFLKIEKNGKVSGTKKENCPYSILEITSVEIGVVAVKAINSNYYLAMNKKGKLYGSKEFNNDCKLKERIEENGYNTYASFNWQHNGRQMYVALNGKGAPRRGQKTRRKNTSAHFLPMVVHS

[6] = system: glycogen synthase kinase-3 (GSK3A per assay name; protocol says GSK3B); assay: GSK3 binders on small-molecule microarrays, primary screen, biochemical, small-molecule microarray, 635 nm fluorescence, GSK3A (AID 1103); details: small-molecule microarray binding, fluorescence 635 nm; higher = more signal; note: the record names both GSK3A and GSK3B
[7] = molecular target: Epidermal growth factor receptor (Homo sapiens) (UniProt P00533); assay: EGFR binders on small-molecule microarrays, primary screen, biochemical, small-molecule microarray, 635 nm fluorescence (AID 1104); details: EGFR binding, higher = more signal;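 note: score merges 667 nm emission intensity with spot signal to noise over triplicate slides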
Chain of Epidermal growth factor receptor (Homo sapiens) (P00533 whole entry, looked up): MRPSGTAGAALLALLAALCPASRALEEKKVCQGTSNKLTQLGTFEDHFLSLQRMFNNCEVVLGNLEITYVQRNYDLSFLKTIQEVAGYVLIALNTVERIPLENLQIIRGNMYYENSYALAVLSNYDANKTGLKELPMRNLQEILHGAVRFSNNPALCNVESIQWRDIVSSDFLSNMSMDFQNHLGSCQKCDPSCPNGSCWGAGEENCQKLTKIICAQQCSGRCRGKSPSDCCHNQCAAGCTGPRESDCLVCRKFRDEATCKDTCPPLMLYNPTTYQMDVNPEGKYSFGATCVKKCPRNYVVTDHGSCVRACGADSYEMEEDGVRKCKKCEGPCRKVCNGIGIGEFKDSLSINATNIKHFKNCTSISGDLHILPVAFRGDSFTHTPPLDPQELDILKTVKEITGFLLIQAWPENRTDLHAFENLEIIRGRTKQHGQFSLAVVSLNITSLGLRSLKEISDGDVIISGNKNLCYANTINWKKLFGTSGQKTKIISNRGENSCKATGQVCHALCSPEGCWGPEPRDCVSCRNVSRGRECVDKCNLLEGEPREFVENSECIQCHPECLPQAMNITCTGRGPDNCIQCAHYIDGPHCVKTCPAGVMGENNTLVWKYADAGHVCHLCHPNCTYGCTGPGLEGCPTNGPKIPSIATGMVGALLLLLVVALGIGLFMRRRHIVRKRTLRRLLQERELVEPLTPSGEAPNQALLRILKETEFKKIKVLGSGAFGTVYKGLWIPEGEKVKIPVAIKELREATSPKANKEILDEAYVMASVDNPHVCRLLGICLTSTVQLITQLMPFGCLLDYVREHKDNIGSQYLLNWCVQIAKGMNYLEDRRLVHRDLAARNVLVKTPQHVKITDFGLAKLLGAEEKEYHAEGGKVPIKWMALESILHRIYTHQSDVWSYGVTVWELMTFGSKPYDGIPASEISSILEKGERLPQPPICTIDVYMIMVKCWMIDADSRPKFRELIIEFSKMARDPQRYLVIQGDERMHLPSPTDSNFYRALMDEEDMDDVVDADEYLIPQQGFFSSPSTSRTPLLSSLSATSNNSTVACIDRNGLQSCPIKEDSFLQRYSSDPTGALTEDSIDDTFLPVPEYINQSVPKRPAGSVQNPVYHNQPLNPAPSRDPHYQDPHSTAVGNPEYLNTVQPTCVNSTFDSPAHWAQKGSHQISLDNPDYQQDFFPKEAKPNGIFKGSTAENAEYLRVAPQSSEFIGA

[8] = molecular target: Follistatin-related protein 3 (Homo sapiens) (UniProt O95633); assay: FSTL3 binders on small-molecule microarrays, primary screen, biochemical, small-molecule microarray, 635 nm fluorescence (AID 1105); details: FSTL3 binding, higher = more signal;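 note: score merges emission near 667 nm and signal to noise per printed spot across three slides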
Chain of Follistatin-related protein 3 (Homo sapiens) (O95633 whole entry, looked up): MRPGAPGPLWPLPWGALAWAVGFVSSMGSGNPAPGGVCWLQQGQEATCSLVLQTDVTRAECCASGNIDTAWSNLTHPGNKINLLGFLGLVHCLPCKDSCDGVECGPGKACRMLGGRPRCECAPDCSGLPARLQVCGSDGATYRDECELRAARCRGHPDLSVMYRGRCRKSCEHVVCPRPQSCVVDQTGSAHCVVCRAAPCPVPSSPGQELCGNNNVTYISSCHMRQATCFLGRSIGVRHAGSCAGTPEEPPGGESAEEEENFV

[9] = molecular target: Dickkopf-related protein 1 (Homo sapiens) (UniProt O94907); assay: DKK1 binders on small-molecule microarrays, primary screen, biochemical, small-molecule microarray, 635 nm fluorescence scan (AID 1106); details: DKK1 binding, higher = more signal;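 note: score merges emission near 667 nm with signal to noise over three replicate slides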
Chain of Dickkopf-related protein 1 (Homo sapiens) (O94907 whole entry, looked up): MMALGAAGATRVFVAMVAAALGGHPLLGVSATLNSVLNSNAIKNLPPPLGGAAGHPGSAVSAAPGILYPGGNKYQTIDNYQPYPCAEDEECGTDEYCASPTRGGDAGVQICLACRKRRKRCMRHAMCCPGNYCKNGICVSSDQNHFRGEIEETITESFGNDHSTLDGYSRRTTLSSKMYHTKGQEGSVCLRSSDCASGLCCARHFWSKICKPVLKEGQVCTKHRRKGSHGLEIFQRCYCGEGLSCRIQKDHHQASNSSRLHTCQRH

[10] = system: Inhibin beta A chain (activin A); assay: INHBA (activin A) binders on microarrays, primary screen, biochemical, small-molecule microarray, 635 nm fluorescence scan (AID 1107); details: small-molecule microarray binding, higher = more signal;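 note: mouse activin A protein probed at 4.33 µg/mL on printed slides; score merges bound-protein fluorescence near 667 nm with spot signal-to-noise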
[11] = system: Human papillomavirus type 1a protein E7 (residues 44-93); assay: HPV1a E7 fragment binders on microarrays, primary screen, biochemical, small-molecule microarray, residues 44-93, 635 nm fluorescence (AID 1108); details: small-molecule microarray binding, fluorescence 635 nm; higher = more signal;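 note: E7 fragment applied at 1 µg/mL in TBST for 1 h at 4 C; score combines spot fluorescence with its signal to noise ratio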
[12] = modulators of HCV replicon luciferase signal, primary screen, HCV replication inhibitor project, Huh7 cells, luciferase reporter (AID 1109); details: 48 h, higher = more signal;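 note: huh7 hepatoma cells harbouring a luciferase neomycin HCV replicon reporter; luciferase luminescence as measure of HCV replicon replication; test concentration not given here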
[13] = molecular target: Left-right determination factor 2 (Homo sapiens) (UniProt O00292); assay: LEFTY2 binders on small-molecule microarrays, primary screen, biochemical, small-molecule microarray, 635 nm fluorescence scan (AID 1110); details: LEFTY2 binding, higher = more signal
Chain of Left-right determination factor 2 (Homo sapiens) (O00292 whole entry, looked up): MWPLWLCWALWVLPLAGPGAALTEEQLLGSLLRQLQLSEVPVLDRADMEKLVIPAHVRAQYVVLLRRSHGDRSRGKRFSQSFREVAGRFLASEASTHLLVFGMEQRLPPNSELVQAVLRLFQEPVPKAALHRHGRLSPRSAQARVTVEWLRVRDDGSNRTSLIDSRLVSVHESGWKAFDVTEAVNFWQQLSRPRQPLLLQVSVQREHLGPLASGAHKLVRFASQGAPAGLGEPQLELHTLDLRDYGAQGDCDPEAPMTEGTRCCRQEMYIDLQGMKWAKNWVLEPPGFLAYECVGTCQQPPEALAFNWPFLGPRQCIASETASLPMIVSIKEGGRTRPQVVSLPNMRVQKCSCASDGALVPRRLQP

[14] = molecular target: Calmodulin-1 (Homo sapiens) (UniProt P0DP23); assay: CALM1 binders on microarrays, EGTA buffer, profiling panel, biochemical, small-molecule microarray, Cy5-labelled CALM1 (AID 1111); details: Cy5-CALM1 binding fluorescence, higher = more signal;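 note: labelled calmodulin applied in Tris saline Tween buffer holding calcium plus EGTA and DTT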
[15] = molecular target: Calmodulin-1 (Homo sapiens) (UniProt P0DP23); assay: calcium-bound CALM1 binders on microarrays, profiling panel, artefact control for SMM control-protein annotation, biochemical, small-molecule microarray, Cy5-labelled CALM1, plus calcium (AID 1112); details: Cy5-CALM1 binding fluorescence, higher = more signal;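 note: score merges spot fluorescence with signal to noise from triplicate slides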
[16] = small-molecule microarray binders of probe aWnt5a, primary screen, biochemical, biotinylated probe, 635/667 nm fluorescence (AID 1113); details: higher = more signal;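 note: score merges 667 nm fluorescence intensity with signal-to-noise per printed feature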
[17] = small-molecule microarray binders of probe aShh, primary screen, biochemical, biotinylated probe, 635/667 nm fluorescence (AID 1114); details: higher = more signal;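 note: probe is biotin-labelled aShh protein from a stem cell growth factor screen; measures binding of labelled protein to compounds printed on the slide; score merges feature fluorescence at 667 nm with signal-to-noise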
[18] = small-molecule microarray binders of probe aNog, primary screen, biochemical, biotinylated probe, 635/667 nm fluorescence (AID 1115); details: higher = more signal;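 note: probe is biotinylated aNog protein used at 0.15 µg/mL for 1 h at 4 C; z-score combines 667 nm fluorescence of each spot with its signal to noise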
[19] = molecular target: Torsin-1A-interacting protein 1 (Homo sapiens) (UniProt Q5JTV8); assay: LAP1 binders from COS7 cell lysate, primary screen, small-molecule microarray, 635/667 nm fluorescence (AID 1116); details: COS7-hLAP1 lysate binding, 635 nm fluorescence, higher = more signal
Chain of Torsin-1A-interacting protein 1 (Homo sapiens) (Q5JTV8 whole entry, looked up): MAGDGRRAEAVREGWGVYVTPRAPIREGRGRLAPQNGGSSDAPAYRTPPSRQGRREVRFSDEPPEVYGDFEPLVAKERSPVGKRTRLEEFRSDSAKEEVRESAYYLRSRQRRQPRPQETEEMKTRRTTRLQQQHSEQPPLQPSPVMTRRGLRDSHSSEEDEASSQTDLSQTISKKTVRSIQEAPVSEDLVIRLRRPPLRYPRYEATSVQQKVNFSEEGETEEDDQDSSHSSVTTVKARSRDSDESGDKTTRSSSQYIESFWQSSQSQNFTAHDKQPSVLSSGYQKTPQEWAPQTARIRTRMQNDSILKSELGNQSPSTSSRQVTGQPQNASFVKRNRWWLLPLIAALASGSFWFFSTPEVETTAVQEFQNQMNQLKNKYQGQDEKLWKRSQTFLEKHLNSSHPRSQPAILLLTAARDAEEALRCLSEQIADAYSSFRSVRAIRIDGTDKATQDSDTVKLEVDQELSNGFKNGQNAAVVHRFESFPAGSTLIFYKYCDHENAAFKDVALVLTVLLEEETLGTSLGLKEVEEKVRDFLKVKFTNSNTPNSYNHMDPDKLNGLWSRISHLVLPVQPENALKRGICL

[20] = molecular target: Alpha-bungarotoxin (Bungarus multicinctus) (UniProt P60615); assay: alpha-bungarotoxin binders on microarray, profiling panel, artefact control for SMM control protein annotation, biochemical, small-molecule microarray, Alexa647 label, 635/667 nm fluorescence (AID 1117); details: alpha-BTX-A647 binding fluorescence, higher = more signal
Chain of Alpha-bungarotoxin (Bungarus multicinctus) (P60615 whole entry, looked up): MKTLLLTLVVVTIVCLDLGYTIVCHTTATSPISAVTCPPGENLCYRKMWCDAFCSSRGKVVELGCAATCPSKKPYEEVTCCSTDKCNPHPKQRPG

Compound	composite z-score [1]	composite z-score [2]	composite z-score [3]	z-score [4]	composite z-score [5]	composite z-score [6]	composite z-score [7]	composite z-score [8]	composite z-score [9]	composite z-score [10]	composite z-score [11]	z-score [12]	composite z-score [13]	composite z-score [14]	composite z-score [15]	composite z-score [16]	composite z-score [17]	composite z-score [18]	composite z-score [19]	composite z-score [20]
CC(=O)OC[C@H]1O[C@H](CC=NOC[C@@H](O)COCc2ccco2)C=C[C@@H]1OC(C)=O	0.717	-0.233	-1.06	-0.0391 (inactive)	0.397	1.24	1.58	1.37	1.74	1.14	-0.646	0.586	0.898	-1.18	-2.22	-0.102	-0.356	-0.498	1.58	-0.663
COC(=O)[C@@H]1CC[C@H](C)[C@@H](c2ccc(Br)cc2)N1	-0.725	0.297	0.321	-0.181 (inactive)	-0.0529	-0.879	0.377	-0.391	0.187	0.894	-1.28	-0.178	0.0281	-0.0261	0.394	0.0375	0.261	0.101	0.488	0.234
CC(C)=CCCC(C)=CCON=C1C[C@@H](O)[C@@H](O)[C@@H]2[C@@H]3C(=O)N([C@@H](C)c4ccccc4)C(=O)[C@@H]3CC[C@@H]12	0.277	-0.213	-0.572	-0.168 (inactive)	0.461	0.598	0.407	0.319	0.134	0.521	0.257	0.0308	0.898	-0.544	-0.406	-0.012	-0.289	-0.247	0.222	0.551
COc1ccc(OC[C@@H](CO)OC)cc1	-0.276	-0.233	-0.401	1.18 (inactive)	0.428	0.405	0.202	0.475	0.321	0.512	0.0047	-0.719	0.178	-0.584	-0.671	-0.244	0.0639	-0.0448	0.551	0.0276
COc1ccc(O[C@H]2C=C[C@@H](C#Cc3ccccc3)O[C@@H]2CO)cc1	0.544	-0.139	-0.253	1.45 (inactive)	0.535	-0.139	0.316	-0.0229	0.377	1.08	0.342	-2.17	-0.0192	1.42	0.493	-0.124	0.0048	-0.0428	0.158	0.439
CCN1C(=O)[C@H]2[C@H]3[C@H](O)[C@H](O)CC(=NO[C@H](C)c4cn([C@H](CO)Cc5ccccc5)nn4)[C@@H]3CC[C@H]2C1=O	0.955	0.245	-0.681	-0.05 (inactive)	0.869	0.978	0.587	1.05	0.553	-0.802	0.485	-1.02	0.741	0.782	-0.0865	-0.0573	-0.358	0.202	0.476	1.29
C[C@@H]1CC[C@@H](C(=O)O)N[C@H]1c1cccc(N2CCOCC2)c1	0.168	-0.191	-0.449	-1.02 (inactive)	0.631	0.74	0.797	0.409	0.109	0.0223	0.456	0.47	0.436	-0.101	-0.0411	-0.0758	-0.262	-0.324	0.513	0.851
CC(C)CON=C1C[C@@H](O)[C@@H](O)[C@@H]2[C@@H]3C(=O)N(C(C)(C)C)C(=O)[C@@H]3CC[C@@H]12	1.08	-0.58	-1.35	-1.15 (inactive)	0.156	1.25	0.85	0.85	1.95	0.418	-0.219	-0.851	1.1	-1.39	-2.27	-0.178	-0.229	-0.158	0.0031	-0.718
CC(CCN1CCc2nc(-c3ccccc3)c(-c3ccccc3)cc2C1)=NOC(C)CN1CCCc2nc(C)c(C)cc21 (stereo not given)	0.934	0.196	-0.218	1.12 (inactive)	0.942	1.02	0.603	1.02	0.732	0.858	1.39	-3.08	0.848	0.637	-0.0431	0.0017	0.267	0.378	0.825	1.03
CC(C)=CCCC(C)=CCON=C1C[C@@H](O)[C@@H](O)[C@@H]2[C@@H]3C(=O)N(c4cccc(Oc5ccccc5)c4)C(=O)[C@@H]3CC[C@H]12	0.0643	-0.183	-0.2	0.467 (inactive)	0.411	0.286	0.348	0.751	0.419	0.657	1.32	0.237	0.323	0.322	0.321	-0.148	0.0483	-0.0129	0.173	-0.0168
COCOc1ccc(Br)cc1C(=O)C=Cc1ccc2c(c1)OCO2	-0.0162	-0.304	-0.662	-0.838 (inactive)	0.59	-0.207	0.524	0.679	0.665	1.22	-0.478	-3.81	0.489	-0.978	-1.25	-0.0721	-0.2	0.0689	0.0258	0.075
COC(=O)CC=C[C@@H](C)[C@@H](C=NOC[C@@H](C)[C@H](OCc1ccccc1)C(C)C)OC	0.161	-0.325	-0.208	-0.201 (inactive)	0.286	0.103	0.146	0.102	0.426	-0.283	0.281	-0.759	0.364	-0.481	-0.79	-0.096	-0.19	-0.116	-0.062	0.215
